Measured values: PubChem BioAssay
Activity calls are given as the source filed them.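 How the source made its calls, unless noted: active means inhibition at or above 50% at 10 µM; inactive means inhibition below 50%.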

Key:
[1] = inhibitors of TNFa-induced NFkB p65 translocation, primary screen, imaging, HUVEC, MLSMR starter and 10KST1 sets (AID 438;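 active means inhibition above 20% together with a positive visual image hit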;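 further: compound added about 3h40 before a 20 min TNFalpha stimulation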;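 on inhibition: signal is the nuclear over cytoplasmic p65 intensity ratio per well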); conditions: HUVEC TNFa-induced p65 nuclear translocation; cell count: measured here: nuclei count (cytotoxicity indicator), at 2.08 µM; inhibition: at 2 µM, stronger effect = higher value, 0% TNFa-plus-vehicle, 100% no-TNFa wells
[2] = inhibitors of mutant huntingtin aggregation, primary screen, imaging, exon1htt(103Q)mCFP cells, high-content imaging (AID 483;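 active means visual image review flags a hit and inhibition of aggregation exceeds 20%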;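 further: compound exposure lasted 3 days before fixation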;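 on nuclei count: percent of the per-plate median nuclei count of sample wells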); conditions: exon1htt(103Q)mCFP cell line, aggregate imaging, at 2 µM; inhibition of aggregation: stronger effect = higher value; nuclei count: measured here: cell count, toxicity
[3] = inhibitors of E-selectin induction by TNFa, primary screen, imaging, HUVEC, immunofluorescence, MLSMR starter and 10KST1 sets (AID 487;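 active means visually confirmed hit in the image check and inhibition above 20%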;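 on inhibition: signal is fraction of cell area covered by stained E-selectin grains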;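 on nuclei count: 100% = median nuclei count of all wells on the same plate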); conditions: HUVEC TNFalpha-induced E-selectin immunofluorescence imaging, at 2 µM; inhibition: stronger effect = higher value; nuclei count: measured here: cell number, toxicity
[4] = molecular target: Voltage-gated potassium channel subunit beta-2 (Rattus norvegicus) (UniProt P62483); test: KvBeta enzyme negative modulators, primary screen, biochemical, NADPH fluorescence (AID 622;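 active means fluorescence slope higher than the sample average by over 3 SD, cut at about -0.22 in these data, passing the limit was not always enough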;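 further: slope of raw intensity against log time taken from 70 to 1610 s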); conditions: recombinant KvBeta, 4-cyanobenzaldehyde reduction, at 10 µM, stronger effect = higher value
Voltage-gated potassium channel subunit beta-2 (Rattus norvegicus), sequence (P62483 whole entry, looked up): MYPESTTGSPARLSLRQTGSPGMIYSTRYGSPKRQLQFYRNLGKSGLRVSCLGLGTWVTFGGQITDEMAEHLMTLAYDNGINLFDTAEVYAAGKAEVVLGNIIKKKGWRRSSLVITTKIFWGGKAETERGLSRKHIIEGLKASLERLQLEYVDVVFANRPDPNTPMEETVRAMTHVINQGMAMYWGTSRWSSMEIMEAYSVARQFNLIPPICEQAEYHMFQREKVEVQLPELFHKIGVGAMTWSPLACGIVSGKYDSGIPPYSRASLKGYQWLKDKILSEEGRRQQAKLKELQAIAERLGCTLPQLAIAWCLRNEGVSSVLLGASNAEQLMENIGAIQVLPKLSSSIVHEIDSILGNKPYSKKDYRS

[5] = molecular target: Voltage-gated potassium channel subunit beta-2 (Rattus norvegicus) (UniProt P62483); test: KvBeta positive modulators, primary screen, biochemical, NADPH fluorescence (AID 623;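 active means NADPH fluorescence slope more negative than the mean of all samples by about 3 SD, 99.7% confidence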;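 further: fluorescence intensity change per second fitted from 20 to 320 s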); conditions: Recombinant KvBeta, NADPH fluorescence decrease slope, 10 min; at 10 µM; stronger effect = lower value
[6] = molecular target: Alpha-2C adrenergic receptor (Homo sapiens) (UniProt P18825); test: modulators of alpha2C/GIRK thallium flux, primary screen, cell-based, HEK293 alpha2C/GIRK1/2 (AID 624;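 active means fluorescence slope after compound addition differing from the mean of all screened samples at 99.7% confidence, in either direction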;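 further: slope of fluorescence ratio to pre-addition baseline per second over 15 to 24 s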); conditions: thallium flux BTC fluorescence, at 10 µM, actives lie on both sides
Alpha-2C adrenergic receptor (Homo sapiens), sequence (P18825 whole entry, looked up): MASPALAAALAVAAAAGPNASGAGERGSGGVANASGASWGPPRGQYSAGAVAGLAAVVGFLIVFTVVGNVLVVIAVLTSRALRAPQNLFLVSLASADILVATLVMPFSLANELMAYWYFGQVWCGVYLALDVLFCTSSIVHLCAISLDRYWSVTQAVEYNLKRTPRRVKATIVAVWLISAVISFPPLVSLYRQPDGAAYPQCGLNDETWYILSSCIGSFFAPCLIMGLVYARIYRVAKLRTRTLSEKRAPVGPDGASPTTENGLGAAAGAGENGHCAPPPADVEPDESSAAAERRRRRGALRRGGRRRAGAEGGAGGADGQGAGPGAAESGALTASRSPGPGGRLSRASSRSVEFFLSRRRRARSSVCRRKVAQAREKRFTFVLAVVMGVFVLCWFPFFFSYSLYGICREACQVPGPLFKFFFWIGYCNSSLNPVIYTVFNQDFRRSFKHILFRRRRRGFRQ

[7] = inhibitors of Sendai virus-induced IRF3 signaling, primary screen, TLR/RLR signaling modifier project, cell-based, Sendai virus stimulus, luciferase, 10K MLSCN set (AID 602276); conditions: HEK293 RL24 IRF3 luciferase reporter, at 10 µM, stronger effect = higher value;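 further: firefly luciferase from ISG56 promoter only with Renilla not read in this screen; 0% = Sendai virus plus DMSO and 100% = medium plus DMSO without virus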
[8] = inhibitors of poly I:C-induced TLR3 signaling, primary screen, cell-based, poly I:C stimulus, luciferase, 10K MLSCN set (AID 602277;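 active means inhibition of the reporter signal at or above 50%; inactive means inhibition below 50%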); conditions: HEK293-TLR3 RL24 IRF3 luciferase reporter, at 10 µM, stronger effect = higher value

SMILES	cell count [1]	inhibition [1]	inhibition of aggregation [2]	nuclei count [2]	inhibition [3]	nuclei count [3]	fluorescence slope [4]	NADPH fluorescence slope [5]	slope [6]	inhibition [7]	inhibition [8]
COc1ccc(C(=O)CSc2nc(C)cc(=O)[nH]2)cc1	291	6.5% (inactive)	13.9% (inactive)	92.1%	43.1% (inactive)	98.7%	-0.506 (inactive)	2.1e-06 (inactive)	0.0048 (inactive)	14.8% (inactive)	9.5% (inactive)
O=C(NCc1ccccc1)C1CCCN(S(=O)(=O)c2cccnc2)C1 (stereo not drawn)	230	-0.7% (inactive)	0.8% (inactive)	92.5%	-59.6% (inactive)	98.3%	-0.549 (inactive)	-1.4e-05 (inactive)	0.0054 (inactive)	5.96% (inactive)	11% (inactive)
COc1ccc(S(=O)(=O)N(CCN2CCOCC2)Cc2cc(OC)ccc2OC)cc1	426	8.5% (inactive)	-25.8% (inactive)	102%	-100% (inactive)	113%	-0.582 (inactive)	-1.5e-06 (inactive)	0.00508 (inactive)	17.2% (inactive)	33.5% (inactive)
CCn1c(SCC(=O)Nc2ccc3c(c2)OCO3)nc2c(c1=O)SC(C)C2 (stereo not drawn)	496	9.6% (inactive)	4% (inactive)	111%	15.4% (inactive)	95.3%	-0.561 (inactive)	-5e-05 (inactive)	0.00661 (inactive)	-0.539% (inactive)	16.9% (inactive)
Cc1cccn2c(=O)c3cc(C(=O)N4CCCc5ccccc54)n(C)c3nc12	232	15.9% (inactive)	10.9% (inactive)	98.7%	29.9% (inactive)	96%	-0.556 (inactive)	-3.1e-05 (inactive)	0.00631 (inactive)	6.77% (inactive)	17.7% (inactive)
COc1ccc(C)cc1NC(=O)CCN1CCCC1	257	-1.2% (inactive)	7.8% (inactive)	87.6%	6.5% (inactive)	109%	-0.442 (inactive)	-3.8e-06 (inactive)	0.00559 (inactive)	15.3% (inactive)	16.2% (inactive)
Cc1n[nH]c(C)c1N1C(=O)c2cccc3cc(Br)cc(c23)C1=O	476	5.9% (inactive)	-9.9% (inactive)	103%	-36.7% (inactive)	123%	-0.375 (inactive)	-7.7e-05 (inactive)	0.00408 (inactive)	1.78% (inactive)	27.1% (inactive)
Nc1ccc(-c2ccc(N)cc2C(F)(F)F)c(C(F)(F)F)c1	510	-15.4% (inactive)	-0.4% (inactive)	96.5%	-3.6% (inactive)	101%	-0.446 (inactive)	-9.4e-05 (inactive)	0.00482 (inactive)	16.9% (inactive)	24% (inactive)
CN1CCN(c2nc3c(c(=O)[nH]c(=O)n3C)n2CCSc2nc3ccccc3s2)CC1	503	-0.3% (inactive)	25.5% (inactive)	106%	30.5% (inactive)	100%	-0.578 (inactive)	-3e-05 (inactive)	0.00601 (inactive)	12.4% (inactive)	33.3% (inactive)
O=C(Nc1ccc2c(c1)OCCO2)c1cnc2n(c1=O)CCS2	550	-2.3% (inactive)	9.3% (inactive)	78.2%	-8.2% (inactive)	98.4%	-0.57 (inactive)	-5.8e-06 (inactive)	0.00627 (inactive)	-79.9% (inactive)	-177% (inactive)
Cn1c(N2CCC(C(N)=O)CC2)nc2c1c(=O)n(Cc1ccc(Br)cc1)c(=O)n2C	537	-2.7% (inactive)	4.3% (inactive)	97.3%	24.2% (inactive)	95.1%	-0.571 (inactive)	-2.3e-05 (inactive)	0.00671 (inactive)	6.03% (inactive)	1.39% (inactive)
COC(=O)c1ccc(C(=O)OC)c(NC(=O)Nc2ccc3c(c2)OCO3)c1	279	-7.1% (inactive)	2.1% (inactive)	94.2%	-15.8% (inactive)	95.1%	-0.417 (inactive)	7.6e-06 (inactive)	0.00311 (inactive)	-24.9% (inactive)	-44.2% (inactive)
CCN(CCNC(=O)C1CCN(S(=O)(=O)c2cccc3cccnc23)CC1)c1ccccc1	614	5.8% (inactive)	-11% (inactive)	112%	2.5% (inactive)	108%	-0.569 (inactive)	2.5e-05 (inactive)	0.00561 (inactive)	11.9% (inactive)	12.7% (inactive)
CCOc1ccc(-c2nc(S(=O)(=O)c3ccccc3)c(NCc3cccnc3)o2)cc1	621	0.6% (inactive)	-7.9% (inactive)	105%	-59% (inactive)	109%	-0.534 (inactive)	3.2e-06 (inactive)	0.00448 (inactive)	0.887% (inactive)	-7.62% (inactive)
CCCN1C(=O)c2cc(C(=O)O)ccc2C1O (stereo not drawn)	817	8.1% (inactive)	21.4% (inactive)	103%	-95.2% (inactive)	118%	-0.514 (inactive)	-2.2e-05 (inactive)	0.00732 (inactive)	4.49% (inactive)	13.6% (inactive)
Cc1c(NC(=O)c2ccc(COc3ccc4ccccc4c3)o2)c(=O)n(-c2ccccc2)n1C	417	2.2% (inactive)	1.1% (inactive)	101%	-55.3% (inactive)	109%	-0.598 (inactive)	-2.6e-05 (inactive)	0.0029 (inactive)	-13.4% (inactive)	-61.2% (inactive)
CC1CCCCN1CCNC(=O)C1CCN(S(=O)(=O)c2cccc3cccnc23)CC1 (stereo not drawn)	450	-0.8% (inactive)	5.9% (inactive)	72.5%	-54.5% (inactive)	105%	-0.522 (inactive)	-4e-05 (inactive)	0.00613 (inactive)	6.15% (inactive)	39.6% (inactive)
O=S(=O)(NCc1ccccn1)c1ccc2c(c1)OCCO2	673	11.1% (inactive)	-27.1% (inactive)	99.3%	-3.6% (inactive)	102%	-0.354 (inactive)	-8e-05 (inactive)	0.00513 (inactive)	3.8% (inactive)	5.59% (inactive)
Cc1ccccc1NC(=O)C1CCCN(S(=O)(=O)c2cccc3cccnc23)C1 (stereo not drawn)	613	6.8% (inactive)	21% (inactive)	71.1%	-45.4% (inactive)	112%	-0.554 (inactive)	1.2e-05 (inactive)	0.00703 (inactive)	1.01% (inactive)	13.7% (inactive)
CC1(C)CC(=O)C(CC(=O)NC(=O)NCc2ccccc2)=C(O)C1	462	3.4% (inactive)	0.1% (inactive)	102%	-65.4% (inactive)	99.2%	-0.501 (inactive)	1e-05 (inactive)	0.00433 (inactive)	-1.73% (inactive)	7.39% (inactive)
CCn1c(SCC(=O)N2CCN(c3ccc(Cl)cc3)CC2)nc2ccccc2c1=O	324	8.1% (inactive)	19.7% (inactive)	83.7%	-184% (inactive)	102%	-0.545 (inactive)	4e-05 (inactive)	0.00578 (inactive)	-8.17% (inactive)	-12.7% (inactive)
CCOC(=O)NC(=O)CSc1nnnn1-c1ccc(Cl)cc1	394	10% (inactive)	2.2% (inactive)	83.5%	-90.3% (inactive)	110%	-0.297 (inactive)	4.2e-05 (inactive)	0.00637 (inactive)	4.73% (inactive)	15.2% (inactive)
Cc1ccc(-c2nc(N)n(C(=O)c3cccnc3)n2)cc1	359	5.5% (inactive)	-19.9% (inactive)	113%	-110% (inactive)	109%	-0.339 (inactive)	-5.3e-06 (inactive)	0.00801 (inactive)	0.795% (inactive)	22.5% (inactive)
O=C(C1COc2ccccc2O1)N1CCCC1 (stereo not drawn)	283	-8.4% (inactive)	32.8% (active)	83.7%	-72.5% (inactive)	99.2%	-0.332 (inactive)	1.7e-05 (inactive)	0.0093 (inactive)	-11.4% (inactive)	3.67% (inactive)
Cn1c(SCC(=O)Nc2ccc(F)cc2)nnc1-c1cccnc1	660	-1.1% (inactive)	5.2% (inactive)	90.3%	-57.8% (inactive)	110%	-0.578 (inactive)	-4.7e-05 (inactive)	0.00652 (inactive)	-0.187% (inactive)	21.7% (inactive)
CCn1cc(SCC(=O)NCC2CCCO2)c2ccccc21 (stereo not drawn)	692	-20.6% (inactive)	8.9% (inactive)	112%	-8.7% (inactive)	102%	-0.4 (inactive)	-4.5e-05 (inactive)	0.00573 (inactive)	3.88% (inactive)	15.1% (inactive)
Cc1ccc(NC(=O)CCC(=O)OCC(F)(F)C(F)F)cc1	551	-2.4% (inactive)	2% (inactive)	69.2%	-2.3% (inactive)	91.8%	-0.454 (inactive)	6.2e-06 (inactive)	0.00371 (inactive)	3.35% (inactive)	35.3% (inactive)
CCc1nnc(NC(=O)CCC(=O)Nc2ccccc2)s1	554	7.2% (inactive)	-10.2% (inactive)	97.2%	33.2% (inactive)	93.4%	-0.384 (inactive)	-6.1e-05 (inactive)	0.00537 (inactive)	9.85% (inactive)	2.44% (inactive)
